We go through 55 molecules from PubChem BioAssay AID720534 (National Center for Advancing Translational Sciences (NCATS), 2013).

SMILES strings stand for the structures. The whole screen tested about 1,600 compounds, of which about 990 (62%) were called active. Not shown: some 30% with an inconclusive outcome. The set was probably picked from earlier hits. These entries were drawn from the full list. Unmarked numbers belong to inactive results. The call rests on the fitted dose curve; in most records, active means well fitted inhibition curve with a large enough effect; inconclusive means small, poorly fitted or top-dose-only effect; inactive means no such curve, though single readings can be large or run the other way.
Potency means the concentration at half of the fitted maximal effect.

The assay is described as follows: qHTS for Inhibitors of TGF-b: Confirmation of Cherry Picks. Further: nearly all actives have a fitted effect of over 65% in size. As to conditions: HepG2 CAGA-GFP TGF-b reporter, GFP fluorescence, 18 h, cells stimulated with TGF-beta, 500 pg/mL; series mostly up to 46.1 µM; activity, negative = inhibition: at the top concentration. An excerpt: TGF-b is a main component in the TGF-b signaling pathway which plays diverse roles in cellular and development pathways. TGF-b is mediated through transcription factors called "Smads". Although the Smad-dependent pathway is the primary canonical TGF-b signaling mode, TGF-b1 can also activate alternative signaling pathways, including those involving MAPK (ERK, JNK and p38). This interaction may mediate or enhance Smad-dependent responses, or can exert Smad-independent effects. The complexity of this signaling cascade allows the TGF-b superfamily to perform unique, overlapping or redundant functions. We believe that targeting the TGF-beta pathway at the Smad-transcription factor level may eliminate the consequences of disrupting the entire pathway and offer specificity without affecting other signaling pathways. Smad3 is the primary transducer of TGF-b's signals and Smad3 regulates many functions attributed to TGF-b signaling. We hypothesize that Smad3 inhibitors will selectively eliminate Smad3-specific TGF-beta signals without undesired off-target effects. We aim to identify Smad3-small molecule antagonists using a quantitative high throughput screening (qHTS) approach. In this assay, hits identified from the primary screen were re-tested. MH087449NIH Chemical Genomics Center [NCGC] NIH Molecular Libraries Probe Centers Network [MLPCN] MLPCN Grant: MH087449 Assay Submitter (PI): Sushil Rane, National Institute of Diabetes and Kidney Diseases
Suspensions of trypsinized HEPG2 CAGA-GFP cells were dispensed into white, tissue culture-treated, solid 1536-well plates at 5uL/well (1000 cells/well final concentration) in DMEM medium supplemented with 1% FBS. Plates were incubated at 37 degrees C for 2 hours, after which 23 nL of compounds or DMSO were delivered to each well using a pin tool. One uL of recombinant TGF-beta in DMEM (1% FBS) was then dispensed (500 pg/mL final concentration), and plates were incubated at 37 degrees C for 18 hours. The plates were measured on an Acumen eX3 Explorer plate reader for GFP fluorescence (ex488/em500-530). GFP values were calculated by determining the mean GFP fluorescence of individual cells, and compiling these values for each well to determine a total well GFP signal. The %Activity was determined from the corrected fluorescence values. A titration of the known TGF-B inhibitor SB431542 was included to monitor plate performance, while unstimulated HEPG2 (-TGF-B) control wells were used to normalize %Activity of identified inhibitors; unstimulated wells corresponded to 100%Activity (full inhibition), while stimulated cell controls (+DMSO) were used to normalize 0%Activity (no inhibition). Concentration-response curves were fitted to the signals arising from the resulting fluorescence. The concentration-effect curves were then classified based on curve quality (r2), response magnitude and degree of measured activity, and compounds were subsequently categorized based on their curve class.
`COc1ccc(C(=O)c2c3ccc([N+](=O)[O-])cc3[n+]([O-])n2CCCN)cc1`: the Potency was 18.4 µM (active).
The same measure, in the same setting: under `CN(c1ccccc1)S(=O)(=O)c1ccc(C(=O)N2CCN(c3ccccc3Cl)CC2)cc1` stands 5.8 µM (active).
On the same count and under the same terms, with `Cc1oc2c(F)c(F)c(F)c(F)c2c1S(=O)(=O)Nc1cccc(C(F)(F)F)c1` the figure was 20.6 µM (active).
Take `c1ccc(-c2cn3c(n2)CCc2ccc4cccnc4c2-3)cc1`: the “activity, negative = inhibition” value is -25.2%.
As to `COc1ccc(CC(=O)Nc2ccccc2NC(=O)c2ccco2)cc1OC`, the “activity, negative = inhibition” value is -18%.
Consider `COc1ccc2nc(N3CCN(C(=O)c4ccc([N+](=O)[O-])o4)CC3)sc2c1`, for which the Potency was 20.6 µM (active).
On the same count and under the same terms, under `CCOc1ccc(CCN2C(=S)N([C@@H](CC(C)C)CN3CCC[C@@H]3CN3C(=S)NC[C@@H]3Cc3ccc(O)cc3)C[C@@H]2CC(C)C)cc1` stands 18.4 µM (active); under `CN(C)c1nc(=Nc2cccc(Cl)c2)ss1`, 5.17 µM (active); under `Cc1ccc(CN2CC(N3CCC(Cc4ccccc4)CC3)CS2(=O)=O)cc1` (stereo not given), 20.6 µM (active).
For the molecule `Oc1c(CN2CCN(c3ccc(F)cc3)CC2)cc(Cl)c2cccnc12`, the Potency was 6.51 µM (active).
Still for that read-out and setting: under `COc1ccc(-c2onc(C)c2-c2ccc3c(c2)OCCO3)c(O)c1` stands 16.4 µM (active).
The same measure, in the same setting: under `COc1cc(NC(=O)c2[nH]cnc2C(N)=O)cc(C(=O)Nc2cccc(C(F)(F)F)c2)c1` stands 16.4 µM (active).
Regarding `Cn1c(=O)n(C)c2cc(S(=O)(=O)N3CCCc4ccccc43)ccc21`, the “activity, negative = inhibition” value is -40.6%.
For the molecule `COc1ccc(CNC(=O)C[C@H]2C[C@H](C(=O)N3CCOCC3)[C@@]3(CCC4CCCC4)c4[nH]c5ccc(Cl)cc5c4CCN3C2=O)cc1OC`, the Potency is 4.61 µM (active).
On the same count and under the same terms, under `COc1cc(NC(=O)c2ccccc2NS(=O)(=O)c2ccc(Cl)s2)cc(OC)c1` stands 5.8 µM (active).
On the same count and under the same terms, under `CC(=O)c1ccc(-c2cnc3c(NC=O)cc(-c4cccc(NS(C)(=O)=O)c4)cn23)cc1` stands 0.731 µM (active); under `Cc1cccc2sc(N(CCCN(C)C)C(=O)CCS(=O)(=O)c3ccccc3)nc12`, 5.17 µM (active).
Still for that read-out and setting: with `Cc1cccc(-c2nc(Nc3ccc(O)cc3)c3ccccc3n2)c1` the figure was 18.4 µM (active); with `Clc1ccc2c(c1)C1=C(C(c3ccncc3)O2)C(c2ccc(Br)cc2)n2ncnc2N1` (stereo not given), 2.31 µM (active); with `CCCOc1ccc(F)cc1-c1cc(C(=O)Nc2ccc(F)c(Cl)c2)[nH]n1`, 20.6 µM (active).
With `COC(=O)N/N=C/c1cn(CCCOc2ccc(C)cc2)c2ccccc12`, the Potency is 14.6 µM (active).
With `O=C(Nc1ccc(C2CC2(Cl)Cl)cc1)c1cccc([N+](=O)[O-])c1` (stereo not given), the “activity, negative = inhibition” value is -80.8%.
Turning to `c1ccc2cc3c(NCCN4CCOCC4)ccnc3cc2c1`, the Potency is 18.4 µM (active).
Same read-out and setting: with `S=C(NCC1COc2ccccc2O1)Nc1ccc(Br)cc1` (stereo not given) the figure was 18.4 µM (active).
The same measure, in the same setting: with `O=C(NC1=CC(=O)c2ccccc2C1=O)c1ccccc1` the figure was 5.17 µM (active); with `COc1cccc2sc(N(CCCN(C)C)C(=O)CCS(=O)(=O)c3ccccc3)nc12`, 3.26 µM (active).
Still for that read-out and setting: with `Cc1nn(-c2ccccc2)c(C)c1/C=N/NC(=O)CSc1nc2ccccc2c(=O)n1-c1ccccc1` the figure was 2.31 µM (active); with `COc1cc(/C=C2\Oc3ccc(C#Cc4ccc(O)cc4)cc3C2=O)cc(OC)c1`, 6.51 µM (active).
On to `Clc1cccc(Cc2c(-c3cccc(Cl)c3)nc3ccc(Cl)cn23)c1`, for which the Potency is 18.4 µM (active).
Still for that read-out and setting: under `CN(C)c1nc(N)nc(CSc2nnnn2-c2cccc3ccccc23)n1` stands 7.31 µM (active).
For the molecule `Cc1nc(/N=C(\N)NC(=O)NC2CCCCC2)nc2ccccc12`, the Potency is 11.6 µM (active).
Take `O=C(Nc1ccc(Br)cn1)c1ccc([N+](=O)[O-])o1`: the Potency is 18.4 µM (active).
Same read-out and setting: with `CCOC(=O)C1=C(N)N(c2ccc(C)cc2)C2=C(C(=O)CCC2)C1c1cccs1` (stereo not given) the figure was 23.1 µM (active).
The same measure, in the same setting: under `COc1cc(NC(=O)COC(=O)c2ccc([N+](=O)[O-])s2)cc(OC)c1OC` stands 23.1 µM (active); under `Cc1cccc(CS(=O)(=O)c2ncc(Cl)c(C(=O)Nc3ccc(F)cc3)n2)c1`, 5.17 µM (active).
Same read-out and setting: with `Cc1ccnc(NC(=O)C2CCN(S(=O)(=O)c3c(C)c(C)cc(C)c3C)CC2)c1` the figure was 7.31 µM (active).
Turning to `CN(C)CCNC(=O)c1ccc(Cl)c2cc3ccccc3nc12`, the Potency was 3.26 µM (active).
Same read-out and setting: under `Cc1ccc(S(=O)(=O)Nc2nc3ccccc3nc2N2CCc3ccccc3C2)cc1` stands 18.4 µM (active); under `O=C(/C(=C/c1cccc(Cl)c1)c1nc2ccccc2[nH]1)c1ccccc1`, 2.91 µM (active); under `OCC1OC(n2cnc3c(N4CCCC4)ncnc32)C(O)C1O` (stereo not given), 2.59 µM (active).
As to `COc1ccc(C)cc1S(=O)(=O)N1CCN(S(=O)(=O)c2cc(C(=O)O)ccc2C)CC1`, the “activity, negative = inhibition” value was -6.42%.
For the molecule `O=C(Nc1ccc(Cl)cc1)Nc1nnc(/C=C/c2ccccc2)s1`, the “activity, negative = inhibition” value is -28.9%.
As for `CCC(C)N1C(=O)S/C(=C/c2ccc(Sc3nc4ccccc4[nH]3)o2)C1=O` (stereo not given), the Potency was 5.17 µM (active).
Turning to `Cc1cccc(NC(=O)c2nc(S(=O)(=O)Cc3ccccc3)ncc2Cl)c1`, the Potency is 4.11 µM (active).
The same measure, in the same setting: with `OCCCNc1nccc(-c2cc(Nc3cccc(Cl)c3)ncn2)n1` the figure was 0.411 µM (active); with `O=[N+]([O-])c1ccccc1S(=O)(=O)Nc1cccc2cccnc12`, 13 µM (active).
On to `COC(=O)COc1cccc2c(=O)n(CC(=O)NCc3ccccc3)ccc12`, for which the “activity, negative = inhibition” value was -17.8%.
For `Cc1cccc(NS(=O)(=O)c2ccc(-c3cnc(C4CC4)o3)cc2)c1`, the Potency was 16.4 µM (active).
Same read-out and setting: with `COc1cc(CC(=O)Nc2nc(-c3ccc(F)c(F)c3)cs2)cc(OC)c1OC` the figure was 11.6 µM (active); with `CC(=NNC(=S)N1CCCCCC1)c1ccccn1`, 0.651 µM (active); with `Clc1ccc(Nc2nc(-c3cccs3)cs2)nc1`, 13 µM (active).
On the same count and under the same terms, under `CCCOc1ccccc1C1CC(=O)Nc2cc3c(cc21)OCO3` (stereo not given) stands 8.2 µM (active); under `CCN(CC)C(=O)C1=C(C)N(Cc2ccc(C(C)(C)C)cc2)C(=O)C(CC(=O)NCc2cccc3ccccc23)C1` (stereo not given), 14.6 µM (active); under `CC(=O)c1cccc(-c2cnc3c(NC=O)cc(-c4ccc(N(C)C)cc4)cn23)c1`, 7.31 µM (active).
Same read-out and setting: under `O=C(Nc1nnc(S(=O)(=O)N2CCCCCC2)s1)c1cccc(Br)c1` stands 23.1 µM (active).
